Compound activity deposited in PubChem BioAssay by National Center for Advancing Translational Sciences (NCATS).
Hits are enriched below; roughly 0.49% of the tested compounds scored in any of these assays.
Pin1 inhibitor – human Pin1 inhibition; Q13526; Pin1 FP peptide displacement, HiFluor488, 10 min; Potency, µM (doses to about 115 µM), for inactives: at the top dose activity, negative = inhibition, hits mostly inhibitors; actives 0.009% (n = 390,000); active = well fitted inhibition curve with a large enough effect in the polarisation, with a control signal flat, not every such curve was filed as active; inconclusive = small, poorly fitted or top-dose-only effect, or effect the other way, or a change in a side signal; inactive = no such curve, though single readings can be large or run the other way; the % refers to the polarisation; note: potency is the fitted concentration of half-maximal effect; % is set by controls: 0 for no effect and ±100 for the full control effect
Target sequence (Q13526 whole entry, looked up): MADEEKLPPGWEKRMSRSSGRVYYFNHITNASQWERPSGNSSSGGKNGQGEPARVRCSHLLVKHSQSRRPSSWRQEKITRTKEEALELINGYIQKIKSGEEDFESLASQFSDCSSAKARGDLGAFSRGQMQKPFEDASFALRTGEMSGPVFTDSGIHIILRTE
LDHA block – blocks human lactate dehydrogenase A; actives 0.15% (n = 480,000); purified LDHA, NADH/diaphorase-resazurin fluorescence; stronger effect = lower value; P00338; activity change, % (values are at about 110 or 230 µM); in the data active = activity change below about -30%; inconclusive = mostly about -25% to -30%;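 note: plate controls were DMSO wells for no effect and wells without enzyme for full effect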
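Human LDH5 at 2 nM final in Tris HCl pH 7.4 with 0.06 mM NADH and 0.2 mM pyruvate, reacted 5 minutes at room temperature. Remaining NADH coupled via diaphorase/resazurin; resorufin fluorescence read at 0 and 20 minutes, normalized to enzyme-free and DMSO wells.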
IDH1 R132H inh – blocks human mutant IDH1 R132H enzyme. O75874. IDH1-R132H enzyme, NADPH consumption, diaphorase/resazurin fluorescence. Potency, µM (doses to about 76.6 µM), for the others: top-dose activity change, negative = inhibition, usual class: inhibitors. actives 0.093% (n = 390,000). AID 602179; note: potency is the fitted concentration of half-maximal effect; % is set by controls: 0 for no effect and ±100 for the full control effect; nearly all actives have a fitted effect of over 65% in size
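IDH1-R132H (0.5 ug/mL) preincubated 30 min with compound, then NADPH (0.016 mM) and alpha-KG (2 mM) added; 80 min at RT, pH 7.5. Remaining NADPH coupled via diaphorase/resazurin to fluorescence (540/590 nm); concentration-response curves normalized to no-enzyme control.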
Vif-A3G inh – inhibitors of Vif-APOBEC3G interaction | Q9HC16 | HeLa A3G-eYFP + Vif (tagged APOBEC3G with the HIV-1 protein that degrades it), YFP fluorescence, overnight | Potency, µM (series often up to 46.1 µM), inactives show at the highest dose activity, negative = active, hits mostly inhibitors | actives 0.076% (n = 410,000) | AID 602310; note: potency is the fitted concentration of half-maximal effect; % is set by controls: 0 for no effect and ±100 for the full control effect; nearly all actives have a fitted effect of over 60% in size
Target sequence (Q9HC16 whole entry, looked up): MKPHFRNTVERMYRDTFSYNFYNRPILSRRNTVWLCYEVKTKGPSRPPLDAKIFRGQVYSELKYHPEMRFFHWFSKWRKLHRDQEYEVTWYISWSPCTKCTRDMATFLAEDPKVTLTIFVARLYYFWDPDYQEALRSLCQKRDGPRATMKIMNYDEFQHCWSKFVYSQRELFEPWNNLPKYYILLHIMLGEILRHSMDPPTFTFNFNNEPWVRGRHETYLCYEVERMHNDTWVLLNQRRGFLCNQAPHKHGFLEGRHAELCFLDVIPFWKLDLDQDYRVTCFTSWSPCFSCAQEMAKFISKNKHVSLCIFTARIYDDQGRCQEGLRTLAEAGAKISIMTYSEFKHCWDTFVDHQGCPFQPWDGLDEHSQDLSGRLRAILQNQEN
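Read-out is eYFP fluorescence (Ex 488/Em 500-530) from Vif-expressing HeLa A3G-eYFP cells; more signal means A3G escaped Vif-mediated degradation. Cells plated overnight, compound pinned in, incubated overnight at 37 deg C.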
PGK inhibitor – T. brucei PGK inhibition. AID 602233. P07378. PGK/GAPDH coupled, Kinase-Glo luminescence, 60 min. actives 0.043% (n = 380,000). Potency, µM (titrated, usually from 57.5 µM), for inactives: at the highest dose activity change, negative = inhibition, actives largely listed as inhibitors; note: potency is the fitted concentration of half-maximal effect; % is set by controls: 0 for no effect and ±100 for the full control effect; nearly all actives have a fitted effect of over 60% in size
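Luminescent ATP detection (Kinase-Glo Plus) follows a 60-minute room-temperature incubation, with wells lacking PGK as controls. Buffer: 100 mM TEA (pH 7.6), 5 mM MgCl2, 0.01% Tween-20. Coupling enzyme GAPDH (100 nM final) supplies unstable 1,3-BPG in-well.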
Vif-APOBEC3F blk – Vif-A3F binding inhibition. HeLa A3F-eYFP + Vif (tagged APOBEC3F with the HIV-1 protein that degrades it), YFP fluorescence increase. Potency, µM (series often up to 46.1 µM), for inactives: top-dose activity, negative = active. actives 0.2% (n = 390,000). AID 602313; note: potency is the fitted concentration of half-maximal effect; % of control where 0% means no effect; nearly all actives have a fitted effect of over 65% in size
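Fluorescence increase (Ex 488/Em 500-530) after overnight compound treatment at 37 deg C flags inhibition of Vif-driven A3F-eYFP loss in stable HeLa A3F-eYFP/Vif cells seeded overnight beforehand.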
Active calls of the source: *; i = inactive; ? = inconclusive; / = no result given. Unless noted, calls come from the whole dose curve; as a rule, active = well fitted curve in the direction sought with a large enough effect; inconclusive = small, poorly fitted or top-dose-only effect, or another doubt; inactive = no such curve, though single readings can be large; an effect the other way counts as inactive or inconclusive.

SMILES	Pin1 inhibitor	LDHA block	IDH1 R132H inh	Vif-A3G inh	PGK inhibitor	Vif-APOBEC3F blk
COCCNC(=O)NC(=O)CN(Cc1ccccc1)c1cccc(C)c1	/	1	/	/	/	/
CC(Sc1nnc(N2CCOCC2)n1-c1cccc(F)c1)c1nc2ccccc2c(=O)[nH]1 (configuration not stated)	/	4	/	/	/	/
O=C(c1cccs1)N1CCN(Cc2ccncc2)CC1	-9%	-33*	3%	1%	8%	/
Cc1ccc(S(=O)(=O)Nc2nc3ccccc3nc2N2CCCCC2)cc1	/	-6	/	/	/	/
COc1cccc(/C=C/C(=O)NC2CCCC2)c1OC	/	-5	/	/	/	/
O=C(COCc1nc2ccccc2c(=O)[nH]1)Nc1nc(-c2ccc3c(c2)CCC3)cs1	/	-31*	/	/	/	/
c1ccc2c(CCc3c[nH]c4ccccc34)ccnc2c1	/	3	/	11µM*	/	/
O=c1[nH]c2cc(Br)cnc2nc1/C=C(\O)c1ccc(F)cc1	13%	-5	2%	-9%	-6%	10µM*
N#Cc1c(NC(=O)/C=C/C(=O)O)sc2c1CCN(Cc1ccccc1)C2	?	0	10%	?	/	25µM*
O=CNc1ccc2c3c(cccc13)-c1ccccc1-2	?	16	4%	13µM*	-4%	?
Cc1ccc(N2C(=O)c3[nH]nc(-c4ccc(Cl)cc4)c3C2c2ccc(F)cc2)cc1 (configuration not stated)	14%	1	-20%	-13%	-1%	8%
COc1ccc(N=Nc2ccc(O)c3ncccc23)cc1	17%	4	5%	-3%	-3%	-23%
CCCCCCCCc1cnc(-c2ccc(OC(F)(F)F)cc2)nc1	/	0	/	/	/	/
CCN(CC)S(=O)(=O)c1ccc(C)c(NC(=S)Nc2cc(S(=O)(=O)N(CC)CC)ccc2C)c1	/	10	/	/	/	/
Cc1ccc(NC(=O)CN2C(=O)S/C(=C\c3cc(Cl)c(OCC(=O)O)c(Cl)c3)C2=O)cc1	/	2	37µM*	0%	?	6%
O=C(CN1CCCC1)Nc1ccccc1C(=O)c1ccccc1	-6%	-8	-2%	-7%	i	5%
Cc1ccc2nc(/C(C#N)=C/c3ccc(-c4ccc(F)cc4F)o3)[nH]c2c1	?	3	2%	11µM*	i	?
CCOC(=O)c1ccc(N2C(=O)c3n[nH]c(-c4ccco4)c3C2c2cccc(F)c2)cc1 (configuration not stated)	39%	5	-19%	-16%	-9%	-5%
CC(=O)NC1C(=O)N(CCN2CCOCC2)c2ccc(C)cc21 (configuration not stated)	50µM*	-13	?	-11%	20µM*	-3%
CCOc1ccc(-n2c(C)nc3cc(C(=O)NCc4ccc(F)cc4)ccc32)cc1	/	13	/	/	/	/
COc1ccc2c(c1)c1nc3ccccc3nc1n2CC(=O)OC(C)C	?	-12	9%	-18%	-8%	25µM*
CCCCN1C(=O)c2cccc3cc(O)cc(c23)C1=O	-5%	0	12%	-12%	6%	1.3µM*
CC(On1nnc2ccc(Cl)cc21)C(=O)Nc1ccc(F)cc1F (configuration not stated)	/	-1	/	/	/	/
C[C@@H]1CN([C@H](C)CO)C(=O)CCCn2cc(nn2)CO[C@H]1CN(C)S(=O)(=O)c1ccc2c(c1)OCCCO2	/	-30*	-4%	1%	0%	-13%
CCCC(C)NC(=O)Nc1cc(C(=O)NC2CC2)ccc1C (configuration not stated)	/	-34*	/	/	/	/
SMILES	Pin1 inhibitor	LDHA block	IDH1 R132H inh	Vif-A3G inh	PGK inhibitor	Vif-APOBEC3F blk
O=C(CN1C(=O)/C(=C/c2ccco2)SC1=S)Nc1ccc(C(=O)O)c(O)c1	34%	-16	-5%	5%	28µM*	-1%
COc1cccc2sc(N(CCN(C)C)C(=O)/C=C/c3cccs3)nc12	-1%	-4	-3%	-15%	-2%	-5%
Nc1c(C(=O)O)sc2nc(-c3ccc(F)cc3)cc(-c3ccccc3)c12	34%	-2	-2%	-18%	i	11µM*
CCC(C)(C)NC(=O)CNc1cccc(-c2nnnn2C)c1	/	1	/	/	/	/
O/N=C(\c1ccc(O)cc1O)c1ccccc1F	/	-31*	/	/	/	/
COc1ccc(C2c3c(-c4ccc(F)cc4)n[nH]c3C(=O)N2c2ccccc2)cc1OC (configuration not stated)	6%	-2	3%	-3%	0%	1%
Cn1cccc1/C=C1\Cc2ccccc2C1=O	42%	-4	-5%	7%	-13%	-3%
O=S(=O)(Nc1nc2n(n1)C(c1ccccc1)C=C(c1ccc(Cl)cc1)N2)c1ccccc1 (configuration not stated)	?	0	-2%	?	-11%	22µM*
COC(=O)Cn1c(Br)nc2c1c(=O)n(C)c(=O)n2C	/	-35*	/	/	/	/
CCCSc1ccc(C(=O)CCN(C)C)cc1	/	0	/	/	/	/
CN(C)CCCN(C(=O)/C=C/c1cccs1)c1nc2ccc(F)cc2s1	?	-10	-2%	?	-6%	11µM*
Cc1cccc(NC(=O)CN2CCN(C(=O)NCc3ccccc3CN(C)C)CC2)c1C	/	0	/	/	/	/
CC1=NN(c2nc(C)cc(C)n2)C(=O)C1Cc1ccc(Cl)cc1 (configuration not stated)	/	-36*	/	/	/	/
Cn1nc(-c2ccc(OCC(=O)N3CCOCC3)cc2)c2ccccc2c1=O	/	-31*	/	/	/	/
Cc1cc(/C=C2/C(=O)N(C)C(=S)N2C)ccc1N1CCCC1	?	0	5%	?	-3%	?
Cc1oc(-c2ccccc2)nc1C(=O)N(C)Cc1ccc(C(N)=O)cc1	/	3	/	/	/	/
CCCCc1ccc(-c2cc(C(=O)NC3CC3)c3cc(Br)ccc3n2)cc1	/	-9	/	/	/	/
Cc1cc(OC(=O)c2ccco2)c(Sc2ccccc2[N+](=O)[O-])c(=O)o1	0%	-106*	-6%	0%	7%	6%
